In all, about 310,000 compounds went through this assay and about 410 (0.13%) were called active. Inconclusive results (about 2%) are left out. The rule behind the calls is not given here. Not all results are given here. Potency and affinity values are given separately.

The experiment is described as follows: RSV antiviral activity via CPE protection, HEp-2 cells, primary 10 µM value included (AID 2391). To be noted: RSV-induced CPE inhibition, at 10 µM, stronger effect = higher value.
On to `Cc1cccc(-c2nc(CSCC(=O)N3CCN(Cc4ccc5c(c4)OCO5)CC3)c(C)o2)c1`, for which the CPE inhibition was 4.52% (inactive).
On to `CCOc1ccc(NC(=NCc2ccc3c(c2)OCO3)SC2CC(=O)N(c3ccc(OCC)cc3)C2=O)cc1` (stereo not drawn), for which the CPE inhibition is 2.56% (inactive).
In the case of `O=C(O)c1ccc(N2C(=O)CC(SC(=NCc3ccc4c(c3)OCO4)Nc3ccccc3)C2=O)cc1` (stereo not drawn), the CPE inhibition is 5.3% (inactive).
As for `CCOc1ccc(NC(=NCc2ccc3c(c2)OCO3)SC2CC(=O)N(c3ccccc3)C2=O)cc1` (stereo not drawn), the figure is 1.98% (inactive).
For `O=C1CC(SC(=NCc2ccc3c(c2)OCO3)Nc2ccccc2)C(=O)N1c1ccccc1` (stereo not drawn), the CPE inhibition is 3.83% (inactive).
For `COc1ccc(CN2C(=O)c3cccnc3C2=O)cc1S(=O)(=O)N(C)c1cccc(C)c1` the value was 1.8% (inactive); for `O=C(Nc1ccc(Cn2cccn2)cc1)c1ccc(COc2cccc(Br)c2)cc1`, -0.58% (inactive); for `Cc1ccc(C(=O)NCC2CCCN2S(=O)(=O)c2cccs2)cc1C` (stereo not drawn), 1.81% (inactive).
As to `CCC(C)c1ccc2oc(-c3ccc(NC(=O)c4ncn[nH]4)cc3)nc2c1` (stereo not drawn), the CPE inhibition was 9.89% (inactive).
For `CCCC(=O)Nc1cccc(-c2nc3cc(C)c(C)cc3o2)c1` the value was 1.54% (inactive).
For `Cc1ccc(-c2nc3cc(NC(=O)C(C)C)ccc3o2)cc1C` the value was 14.6% (inactive); for `CCCC(=O)Nc1ccc(-c2nc3cc(C)ccc3o2)cc1`, 40.7% (inactive); for `CCC(C)NCC(=O)Nc1ccc(-c2nc3cc(NC(=O)CNC(C)CC)ccc3o2)cc1` (stereo not drawn), 1.28% (inactive).
As for `Cc1ccc(-c2nc3cc(NC(=O)C(C)C)ccc3o2)cc1`, the figure is 4.38% (inactive); as for `Clc1ccc(CSc2ccc(-c3cccnc3)nn2)cc1`, 20.4% (inactive).
As to `Cc1c(C(=O)OCC(=O)Nc2c(C)n(C)n(-c3ccccc3)c2=O)oc2ccccc12`, the CPE inhibition is 0.38% (inactive).
As for `Cc1cc(OCC(O)CN2CCCC2)cc(C)c1Cl` (stereo not drawn), the figure is -0.91% (inactive); as for `CC(C)n1c(SCC(=O)N2CCCC2)nc2c1c(=O)n(C)c(=O)n2C`, -0.46% (inactive); as for `CCCN(Cc1nnc(-c2ccccc2Cl)o1)C(=O)c1oc2ccccc2c1C`, 44% (inactive).
As for `O=C(c1ccccc1)c1cc([N+](=O)[O-])ccc1N1CCCC1`, the figure is 3.67% (inactive); as for `S=c1nccc(-c2cccs2)[nH]1`, 5.75% (inactive); as for `O=C1c2ccccc2NC2(CCCC2)N1N=C1CCCC1`, 2.08% (inactive).
With `O=C1CC(NCc2ccccc2F)C(=O)N1c1ccccc1` (stereo not drawn), the CPE inhibition is 0.44% (inactive).
In the case of `Cc1ccc(NC(=O)CCS(=O)(=O)c2cccc3nonc23)c(Cl)c1`, the CPE inhibition was 0.71% (inactive).
With `COC(=O)c1ccc(Cn2nnc3ccccc3c2=O)o1`, the CPE inhibition is 4.91% (inactive).
As for `COC(=O)c1ccc(CSc2nc3ccccc3c(=O)n2CC(C)C)o1`, the figure is 4.85% (inactive).
For `Cc1c(C)c2ccc(OCC(=O)Nc3nccs3)cc2oc1=O` the value was 20.3% (inactive).
For `COc1ccc(OC)c(N(C(=O)c2ccco2)C(C(=O)NC2CCCC2)c2ccc(N3CCOCC3)cc2)c1` (stereo not drawn) the value was 1.32% (inactive); for `COc1cc(/C=C2\SC(=S)N(NS(=O)(=O)c3ccccc3)C2=O)ccc1O`, 4.97% (inactive).
Consider `CCOc1ccc(/C=C2\SC(=S)N(NS(=O)(=O)c3ccccc3)C2=O)cc1OC`, for which the CPE inhibition was 2.94% (inactive).
In the case of `CN1CCN(C(=O)c2cc(Cl)cc(Cl)c2NC(=O)c2ccco2)CC1`, the CPE inhibition is 0.57% (inactive).
As for `Cc1cc(NC(=O)c2cc3ccccc3o2)ccc1NC(=O)c1ccccc1`, the figure is 5.86% (inactive); as for `O=C(Nc1ccc(NC(=O)c2cc3ccccc3o2)cc1)c1ccc2c(c1)OCCO2`, 6.03% (inactive); as for `Cc1ccc(N(CC(=O)NCCc2ccc(F)cc2)S(=O)(=O)c2ccc(Cl)c([N+](=O)[O-])c2)c(C)c1`, 3.85% (inactive).
Turning to `Cc1cc(C)c2nc(N3CCC(C(=O)NCCCN4CCCCC4)CC3)sc2c1`, the CPE inhibition was 21.9% (inactive).
For `Cc1cccc(S(=O)(=O)Nc2ccc(-c3cn4ccccc4n3)cc2)c1` the value was 21% (inactive).
For `COC(=O)Cn1c(=NC(=O)c2cccc(OC)c2)sc2cc(OC)ccc21` the value was 1.97% (inactive); for `Nc1c(C(=O)N/N=C/c2ccc(Cl)cc2)cnn1-c1ccccc1`, 0.12% (inactive).
As to `NNC(=O)c1cc(-c2ccccc2)sc1N`, the CPE inhibition was 1.27% (inactive).
As for `OCCC1CN(Cc2cccn2-c2nccs2)CCN1Cc1ccccc1` (stereo not drawn), the figure is -1.03% (inactive); as for `CC(C)CCN1CCN(Cc2cccn2-c2nccs2)CC1CCO` (stereo not drawn), 1.17% (inactive).
In the case of `COc1ccc(Cn2nnnc2C(c2cccs2)N2CCOCC2)cc1` (stereo not drawn), the CPE inhibition was 0.05% (inactive).
With `CC(=O)Nc1ccc(NC(=O)c2c(C)nn(Cc3ccccc3)c2Cl)cc1`, the CPE inhibition is 5.46% (inactive).
For `Cc1nn(-c2ccccc2Cl)c(Cl)c1/C=N/Nc1cccc(C(=O)O)c1` the value was 3.47% (inactive); for `Cc1nn(-c2ccccc2Cl)c(Cl)c1/C=N/Nc1nc2ccccc2s1`, 4.62% (inactive); for `CCC(C(=O)Nc1c2c(nn1C(C)(C)C)CS(=O)(=O)C2)c1ccccc1` (stereo not drawn), 1.09% (inactive).
For the compound `Cn1ccnc1SCc1ccc(Cl)cc1Cl`, the CPE inhibition is 1.17% (inactive).
For `N#Cc1c(-c2ccccc2Cl)noc1/C=C/Nc1ccc(C(=O)O)cc1` the value was 2.42% (inactive); for `CN(C)/C=C/c1onc(-c2c(Cl)cccc2Cl)c1C#N`, 1.69% (inactive).
As for `O=C(c1ccccc1Sc1c(Cl)cccc1[N+](=O)[O-])N1CCOCC1`, the figure is 4.6% (inactive); as for `COc1ccc(/C(C)=N/NC(=O)C2C3CCCCC32)c(OC)c1` (stereo not drawn), -0.16% (inactive).
Turning to `CCc1ccc(OCC(=O)Nc2ccc3c(c2)OCCO3)cc1`, the CPE inhibition is 0.88% (inactive).
In the case of `Cc1ccc2c(c1)cc(CN(Cc1cccs1)C(=O)c1ccco1)c1nnnn12`, the CPE inhibition is 4.88% (inactive).
For `Cc1ccc2c(c1)cc(CN(Cc1ccco1)C(=O)N1CCOCC1)c1nnnn12` the value was -0.68% (inactive); for `O=C(c1ccc(Cl)c(S(=O)(=O)N2CCCC2)c1)N1CCOCC1`, 4.9% (inactive); for `O=c1[nH]c(CNCc2cccnc2)nc2ccccc12`, 1.68% (inactive).
On to `CCC1C(=O)n2nc(-c3ccccc3)cc2N=C1C` (stereo not drawn), for which the CPE inhibition was 0.9% (inactive).
As for `Cc1cccc(NS(=O)(=O)c2cc(C(=O)OCC(=O)Nc3cc(C)on3)ccc2C)c1`, the figure is -0.1% (inactive); as for `Cc1cc(NC(=O)COC(=O)c2oc3c(Cl)cccc3c2C)no1`, 2.63% (inactive).
As for `Cc1cc(NC(=O)COc2ccc(N(C)S(=O)(=O)c3ccccc3)cc2)no1`, the figure is 0.18% (inactive).
As for `Cc1cc(NC(=O)COC(=O)c2ccc(NS(=O)(=O)c3ccc(C)c(C)c3)cc2)no1`, the figure is 0.64% (inactive); as for `Cc1cc(NC(=O)COC(=O)c2cc(S(=O)(=O)N(C)c3ccccc3)ccc2Cl)no1`, 0.4% (inactive); as for `Cc1cc(NC(=O)c2c(Cl)cccc2Cl)no1`, -0.16% (inactive).
As to `O=C(CNC(=O)c1ccc(Br)o1)NNC(=O)c1cccc(Cl)c1`, the CPE inhibition is -2.18% (inactive).
As for `O=C1N=c2ccccc2=C1c1sc(NS(=O)(=O)c2ccccc2)nc1O`, the figure is 4.47% (inactive); as for `CCOC(=O)N1CCC(N2CCCC(CO)(Cc3ccccc3C)C2)CC1` (stereo not drawn), 0.07% (inactive).
For `CC(=O)c1cccc(NC(=O)c2csc3c2CCCCC3)c1` the value was 13.4% (inactive).
As for `N#Cc1ccccc1CSc1ncccc1C(=O)O`, the figure is -0.85% (inactive).
Regarding `CCOC(=O)C1=C(NC(=S)NC(=O)c2ccccc2)c2ccccc2CC1(C)C`, the CPE inhibition is 7.06% (inactive).
`CCOC(=O)C1=C(NC(=S)NC(=O)c2ccccc2)c2ccccc2CC1(C)CC` (stereo not drawn): the CPE inhibition is 43.2% (inactive).
As for `CCOc1cc(/C=C2\SC(=NC)N(C)C2=O)c(Br)cc1OC(C)=O`, the figure is 1.71% (inactive); as for `Cc1cccc(C)c1OCc1n[nH]c(=S)o1`, 0.21% (inactive).
For the compound `Cc1ccc2c(c1)COc1c3ccc(C(=O)N[C@@H](CO)C(C)C)cc3nn1-2`, the CPE inhibition was 15% (inactive).
As for `Cc1ccc2c(c1)COc1c3ccc(C(=O)NC(C)C)cc3nn1-2`, the figure is 16.2% (inactive).
For `CCN(CC)CCN(Cc1cc2cc3c(cc2[nH]c1=O)OCO3)C(=S)NCc1ccco1` the value was -1.07% (inactive); for `CCOC(=O)CN1C(=O)N[C@@H](c2ccccc2)C(C(C)=O)=C1C`, 2.81% (inactive); for `CCOC(=O)CN1C(=O)N[C@@H](c2cccc(F)c2)C(C(=O)OC)=C1C`, 9.26% (inactive).
In the case of `OC(CNC1CCCC1)COc1ccc(Cl)cc1` (stereo not drawn), the CPE inhibition was -0.21% (inactive).
For `COc1ccc(OC)c(CN2CCC(CO)(CCOc3ccccc3)CC2)c1` the value was -2.58% (inactive); for `COc1ccc(OCC(=O)Nc2nc3c(s2)CCCC3)cc1`, 6.78% (inactive).
For `O=C(CCCc1cccs1)Nc1nc2c(s1)CCCC2` the value was 1.81% (inactive); for `O=C(Nc1nc2c(s1)CCCC2)c1ccc(S(=O)(=O)N2CCCc3ccccc32)cc1`, 1.63% (inactive).
As for `O=C(Nc1nc2c(s1)CCCC2)c1cccc(S(=O)(=O)N2CCCc3ccccc32)c1`, the CPE inhibition is 7.22% (inactive).
For `O=C(COc1ccccc1)Nc1nc2c(s1)CCCC2` the value was 14% (inactive); for `O=C(Nc1nc2c(s1)CCCC2)c1cccs1`, 14.3% (inactive).
For `COC(=O)c1ccc(C(C(=O)NC2CCCCC2)N(Cc2ccc(F)cc2)C(=O)Cc2cccs2)cc1` (stereo not drawn) the value was 7.57% (inactive); for `CC(=O)OCCNC(=O)Cn1cnc2c1c(=O)n(C)c(=O)n2C`, 0.79% (inactive); for `COc1ccc(C2CC(C(F)(F)F)n3nc(C(N)=O)c(Cl)c3N2)cc1OC` (stereo not drawn), 3.38% (inactive).
For `CC1CCN(CC(=O)Nc2ccc(S(=O)(=O)N3CCCCC3)cc2)CC1` the value was -0.34% (inactive); for `Cc1ccc(N2CC(C(=O)Nc3ccc(S(=O)(=O)N4CCOCC4)cc3)CC2=O)cc1` (stereo not drawn), -0.55% (inactive); for `COc1ccc(CCNC(C)=O)cc1`, 3.67% (inactive).
In the case of `CCOC(=O)C1(Cc2cccc(OC)c2)CCN(CCO)CC1`, the CPE inhibition is -1.67% (inactive).
For `Cc1c(C(=O)N(C)Cc2cccc(F)c2)oc2c(Cl)cccc12` the value was 18% (inactive).

The record behind these values is PubChem BioAssay AID2391 (Southern Research Specialized Biocontainment Screening …, 2010).
